Source: PubChem BioAssay
Anthrax LF prot: blocks Bacillus anthracis lethal factor protease; 360,000 tested, 0.12% active; AID 588501; P15917; inhibition, % at 10 µM; multiplex microsphere protease cleavage assay, LF; note: plate controls were buffer without enzyme for full effect and enzyme alone for no effect
CCHFV vOTU inh: CCHFV vOTU protease inhibition | 370,000 tested, 0.55% active | AID 651958 | inhibition, % at 11.5 µM | Pep-AMC fluorescence; in the data active = inhibition above about 30%; note: 0% = vehicle wells with enzyme and 100% = no enzyme wells
3CLpro inhibitor: SARS-CoV 3CLpro protease inhibition. inhibition, % at 6 µM. recombinant SARS-CoV 3CLpro, quenched FRET peptide cleavage. 290,000 tested, 0.14% active. AID 1706; in the data active = inhibition above about 12%
BoNT F protease: blocks Botulinum neurotoxin F light chain protease | Multiplex microsphere protease cleavage assay, flow cytometry | inhibition, % at 10 µM | 360,000 tested, 0.22% active; in the data active = inhibition above about 35%, passing the limit was not always enough; inconclusive = no clear call, values can overlap the other calls; note: plate controls were buffer without enzyme for full effect and enzyme alone for no effect
Autofluor counter: compound fluorescence in toxin protease inhibitor counterscreen; compound autofluorescence counterscreen, microsphere flow cytometry; stronger effect = higher value; 360,000 tested, 3.1% active; fluorescence intensity (test concentration not listed); in the data active = fluorescence intensity above about 16000; inconclusive = no clear call, values can overlap the other calls
BoNT A protease: BoNT A light chain protease inhibition; multiplex microsphere protease substrate cleavage, flow cytometry; AID 588499; inhibition, % at 10 µM; 360,000 tested, 0.17% active; note: plate controls were buffer without enzyme for full effect and enzyme alone for no effect
Starred values were filed as active, the others as inactive; ? = inconclusive; / = no result given. A selection: hits, their analogues and other compounds. The true share with any hit is near 3.9%. Cut-off read from the data, not from the text of the source, unless noted: active = inhibition above about 30%; inconclusive = no clear call, values can overlap the other calls; inactive = below that.

SMILES | Anthrax LF prot | CCHFV vOTU inh | 3CLpro inhibitor | BoNT F protease | Autofluor counter | BoNT A protease
Cc1nonc1NC(=O)CSc1nc2ccccc2o1 | -9 | 2 | -5 | -3 | 3825 | -2
COc1cc(OC)c(-c2nnc(-c3ccc(OC)c(OC)c3OC)o2)cc1OC | -4 | -20 | -4 | -3 | 23443* | -1
COC(=O)c1c(NC(=O)/C=C/C(=O)O)sc(C)c1-c1ccc(C(C)C)cc1 | 4 | 22 | 5 | -9 | 4252 | 0
CCOC(=O)c1c(C)c(C(=O)N2CCCCCC2)c(C)n1C | 2 | 2 | 2 | 0 | 23943* | 0
CN(C)c1ccc(C(=O)c2ccccc2)cc1 | -2 | 8 | -1 | -3 | 17206* | -2
CC1CCCCC1NC(=O)CCNS(=O)(=O)c1ccc2c(c1)CCC(=O)N2 (stereo not given) | -4 | 21 | 11 | -4 | 5691 | -2
COc1cccc(-c2cc(C(=O)N3CCN(c4ncccn4)CC3)c3ccccc3n2)c1 | 2 | 10 | 5 | -1 | 3136 | 0
CS(=O)(=O)c1cccc(OCCCN2CCC(C(O)(c3ccccc3)c3ccccc3)CC2)c1 | / | -6 | / | / | / | /
O=C(NNC(=O)C1CCCO1)c1ccc(Cl)cc1 (stereo not given) | 0 | -6 | 2 | 37* | 4010 | 1
[O-][n+]1c2ccccc2cc2ccccc21 | -2 | -56 | / | -5 | 3964 | 0
CCOC(=O)N1CCN(C(=O)CSc2ccc3nnc(-c4ccncc4)n3n2)CC1 | -6 | 17 | 3 | 0 | 3148 | 0
COc1ccccc1NC(=O)c1csc2c1CCCC2 | -4 | 4 | -6 | 1 | 19509* | ?
COc1ccc(CN2CCOCC2)cc1Br | 0 | / | -4 | -1 | 23516* | ?
O=C(CSc1nc2cc(Cl)ccc2s1)c1cc2ccccc2o1 | 7 | 6 | -1 | -1 | 19577* | 3
O=C(c1cc(Cl)ccc1O)N1CCN(S(=O)(=O)c2cccs2)CC1 | -3 | -2 | / | 13 | 5497 | 1
Cc1ccc(S(=O)(=O)N2C[C@H]3C(=O)C[C@@H]4C(=O)N(c5ccccc5)C(=O)[C@@H]4[C@@H]3C[C@H]2c2cccc(Cl)c2)cc1 | 1 | 4 | / | -1 | 5467 | 0
CNC(=O)COc1ccccc1C(=O)Nc1ccc2c(c1)oc1ccccc12 | -1 | -4 | 0 | -5 | 16632* | -1
Cc1ccc(-n2c(COc3c(C)cccc3C)nnc2SCC(=O)Nc2nccs2)cc1 | 6 | 6 | 5 | -1 | 7812 | 0
CCOC(=O)c1c(N)nn(C(=O)C(C)(C)C)c1-c1ccccc1 | -1 | -5 | 1 | -2 | 22970* | -1
C=CCOc1c(Br)cc(C2NC(=O)NC(C)=C2C(C)=O)cc1OCC (stereo not given) | -2 | -10 | -6 | 1 | 22042* | 3
Cn1c(=O)cc(SCC(=O)Nc2ccc3c(c2)OCO3)c2ccccc21 | 1 | -1 | 0 | -3 | 3610 | 0
Cn1ccnc1SCc1ccc([N+](=O)[O-])cc1 | 2 | -3 | 4 | 7 | 19757* | ?
CC(C)c1nnc(NC(=O)Cn2nc(-c3ccc4c(c3)OCCO4)ccc2=O)s1 | -8 | 9 | -6 | -8 | 17082* | -4
CCOC(=O)C1NC(=O)CC1c1ccccc1 (stereo not given) | 5 | 7 | -2 | -5 | 4148 | 0
COCCCNc1nc2c(c(=O)n(Cc3ccc(Cl)cc3)c(=O)n2C)n1C | 12 | -5 | -4 | 8 | 3546 | -3
SMILES | Anthrax LF prot | CCHFV vOTU inh | 3CLpro inhibitor | BoNT F protease | Autofluor counter | BoNT A protease
CCOc1cc(NC(=O)c2cccs2)c(OCC)cc1NC(=O)CCC(=O)NCCN1CCOCC1 | 11 | 7 | 6 | -9 | 4560 | 0
O=C(COc1ccc2ccc(=O)oc2c1)Nc1ccc2c(c1)OCCO2 | 2 | 8 | -2 | -11 | 21506* | -7
CCOC(=O)C1CCN(C(=O)c2ccc3c(c2)NC(=O)/C(=C/c2ccccc2)S3)CC1 | -1 | 16 | 6 | 5 | 3670 | 2
Cc1ccc(-c2noc(CCC(=O)NCc3ccco3)n2)cc1 | -3 | -5 | 1 | -2 | 19424* | 0
O=C1CSC(=S)N1/N=C/C=C/c1ccccc1 | 21 | 14 | 3 | 11 | 1986 | 43*
COc1cccc(/C=N/n2c(COc3ccccc3)n[nH]c2=S)c1 | -4 | 8 | 1 | ? | 4142 | -5
COC(=O)c1ccc(CN2CCCCC2)cc1 | -4 | -6 | 2 | ? | 4038 | 0
O=C(c1cccn2c(=O)c3cc(Br)ccc3nc12)N1CCN(c2ccccn2)CC1 | 1 | 1 | -1 | 11 | 18386* | 7
CC(=O)Nc1sc2c(c1CN1CCCC1)CCCC2 | -2 | -16 | -4 | 2 | 4900 | 0
CC(=O)NCCNc1nc(NCC2CC2)nc2cc(-c3ccccc3)sc12 | 5 | -6 | / | -1 | 3924 | 1
CCCCNC(=O)COC(=O)c1c2c(nc3ccccc13)/C(=C/c1cccs1)CC2 | 25 | -2 | 2 | 19 | 6060 | 39*
O=C1NCCOc2ccccc21 | / | 10 | / | / | / | /
COC1OC(CO)C(N(C)C(C)=O)C1O (stereo not given) | 0 | 0 | / | -2 | 5153 | 0
CC(C(=O)Nc1ccon1)N1C(=O)c2ccccc2S1(=O)=O (stereo not given) | 5 | -8 | / | ? | ? | 18
O=C(OCCCN=C1NS(=O)(=O)c2ccccc21)c1ccc(F)cc1 | -2 | 4 | 0 | 1 | 11704 | 0
COC(=O)C[C@H]1CC[C@@H]2[C@@H](COc3ccc(NS(=O)(=O)c4ccccc4Cl)cc3C(=O)N2C)O1 | / | 2 | / | / | / | /
COC(=O)c1ccc(NC(=O)c2ccc(CN3CCOCC3)cc2)cc1 | 0 | 2 | -4 | 2 | 16430* | 0
COC(=O)C[C@H]1CC[C@H]2[C@H](COc3ccc(NC(=O)C4CCOCC4)cc3C(=O)N2C)O1 | / | 13 | / | / | / | /
O=C(Nc1ccc(F)cc1)OCCN1C(=O)CCC12CCC(c1ccccc1)CC2 (stereo not given) | / | 2 | / | / | / | /
COC(=O)/C=C1\NCCSC1=O | -3 | 13 | -5 | -2 | 17208* | -2
COc1ccc(CNC(=O)c2sc(=S)n(-c3ccc(OC)cc3)c2N)cc1 | -4 | / | 2 | 1 | 19355* | 2
CCCCn1c(CN2CCN(c3cccc(Cl)c3)CC2)nc2c1c(=O)n(C)c(=O)n2C | -12 | 1 | -2 | 7 | 19625* | 6
COC(=O)[C@]12C[C@H](CC(=O)N3CCOCC3)C(=O)N(CCc3ccc(OC)c(OC)c3)C1=C[C@H](C(C)C)O[C@@H]2C1CC1 | / | -3 | / | / | / | /
CCOC(=O)c1c(C)c(C(=O)NCc2ccccc2OC)c(C)n1C | 1 | 6 | -1 | -6 | 22066* | -5
